Results reported in PubChem BioAssay (Tox21).
Values without a mark were called inactive. Active and inactive are the calls of the source. Calls follow the shape of the dose curve; as a rule, active = well fitted curve in the direction sought with a large enough effect in the repeat runs; inconclusive = weak or mixed curves; inactive = flat fitted curve, though single readings scatter.

Assay: qHTS assay to test for compound auto fluorescence at 460 nm (blue) in HEK293 cell free culture (AID 720681)
Conditions: cell-free medium, autofluorescence 405/460 nm (blue); series mostly up to 91.3 µM; fluorescence, % of fluorescent control: at the top concentration
Method in brief: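 Compounds were added to cell-free DMEM with 10% FBS and fluorescence read directly. The blue channel used 405 nm excitation and 460 nm emission, with triamterene as the reference fluorophore.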
% is scaled to controls: 0 for no effect and ±100 for the full control effect.

Row | SMILES | fluorescence, % of fluorescent control | outcome
1 | CCCCc1ccc(O)cc1 | -0.113% | 
2 | O=NN1CCCCC1 | -0.2% | 
3 | CC(=O)[C@H]1CC[C@H]2[C@@H]3CC[C@H]4C[C@H](O)CC[C@]4(C)[C@H]3C(=O)C[C@]12C | -0.0971% [at 46 µM] | 
4 | O=NN1CCN(N=O)CC1 | -0.0046% | 
5 | ClCCOCOCCCl | 0.0543% [at 95.7 µM] | 
6 | COc1cccc2c1cc([N+](=O)[O-])c1c(C(=O)O)cc3c(c12)OCO3 | -0.338% | 
7 | N#CCBr | -0.0393% [at 95.7 µM] | 
8 | C[C@H]1CCC[C@H](O)CCCCCc2cc(O)cc(O)c2C(=O)O1 |  | inactive
9 | CC1=C(C(=O)Nc2ccccc2)S(=O)(=O)CCO1 | -0.0248% | 
10 | CC(C)CC(N(C)C)C1(c2ccc(Cl)cc2)CCC1 (stereo not given) | -0.0145% [at 46 µM] | 
11 | CC(=O)C(Cl)Cl | 0% [at 95.7 µM] | 
12 | CC(COc1ccc(Oc2ccccc2)cc1)Oc1ccccn1 (stereo not given) | -0.143% | 
13 | CC(C)[N+](=O)[O-] | -0.125% | 
14 | CCOP(=S)(OCC)Oc1nc(Cl)n(C(C)C)n1 | 0.0246% | 
15 | COc1ccc2c(c1OC)CN1CCc3cc4c(cc3C1C2)OCO4 (stereo not given) | 0.288% [at 18.6 µM] | 
16 | CCNc1nc(NC(C)C)nc(OC)n1 | -0.108% | 
17 | COC(=O)c1ccccc1S(=O)(=O)NC(=O)N(C)c1nc(C)nc(OC)n1 | 0.118% [at 95.7 µM] | 
18 | C=CCC1=C(C)[C@@H](OC(=O)[C@@H]2[C@@H](C=C(C)C)C2(C)C)CC1=O | -0.0235% | 

Row | SMILES | fluorescence, % of fluorescent control | outcome
19 | CCCCOC(=O)c1ccccc1N | 0.031% | 
20 | [As]#[In] | -0.157% | 
21 | CN1CCC(O)(c2ccc(F)cc2)C(C(=O)c2ccc(F)cc2)C1 (stereo not given) | 0.109% [at 46 µM] | 
22 | CCCCOP(=O)(O)OCCCC | 0.0056% | 
23 | O=C(NCO)NCO | -0.0025% [at 95.7 µM] | 
24 | CCS(=O)(=O)CCSP(=O)(OC)OC | -0.0407% | 
25 | CNC(=O)O/N=C(\C)SC | 0.0481% | 
26 | CSc1nc(N=[N+]=[N-])nc(NC(C)C)n1 | -0.0917% | 
27 | O=C(CCN1CC1)OCC(CO)(COC(=O)CCN1CC1)COC(=O)CCN1CC1 | -0.0229% | 
28 | [O]=[Cd] |  | inactive
29 | CCCSC(=O)Cl | -0.0821% | 
30 | CCS(=O)(=O)C(C)(C)S(=O)(=O)CC | -0.0085% [at 46 µM] | 
31 | Nc1n[nH]c(N)n1 | -0.0062% [at 95.7 µM] | 
32 | CCC/C(=N\OCC)C1=C(O)CC(CC(C)SCC)CC1=O (stereo not given) | 0.0034% | 
33 | O=[N+]([O-])c1cccc2c([N+](=O)[O-])cccc12 | -0.186% | 
34 | CC1=NNC(=O)N(/N=C/c2cccnc2)C1 | 0.0289% | 
35 | CCCCN(CCCCO)N=O | 0.0231% | 
